Out of some 65,000 compounds screened, about 2,100 (3.2%) showed an effect of 50% or more. The median lay at about -52%. The list comes from a sample in which strong results are over-represented; it also holds similar structures and randomly drawn compounds.

In the assay the test system is Plasmodium falciparum. As to the kind of experiment: Screen against P. falciparum Asexual Blood Stage (ABS), at 5uM. The assay is classed as functional, Dd2. The note with it: tested at 5 uM.
As for `O=C(N1CCOCC1)N1CCC2(CC1)CN(c1ccccn1)CCO2`, the INHIBITION is recorded as -99.6%. In the case of `Cc1cccc(C(C(=O)NCCn2cccc2)N(C)C)c1` (centres undefined) it was 42.5%. In the case of `N#Cc1cccc(OCCN2CCCC2C(=O)NC2CC2)c1` (centres undefined) it was -14.2%. Take `CCO[C@H]1CC[C@H]2[C@@H]1OCCN2C(=O)COc1ccccc1`: the INHIBITION is recorded as -106%. Turning to `O=C(c1cocn1)N1CC[C@H]2OCC[C@@]2(COc2ncccc2F)C1`, the INHIBITION is reported as -34.6%. Then `CCN(CC)c1ccc(C2c3c(n[nH]c3C)N=C3COC(=O)C32)cc1` (centres undefined), with -48.4%; and `COc1ccc(CNc2c(N3CCN(C(C)=O)CC3)c(=O)c2=O)cc1`, with -16.8%. Then `Cc1cccc(CN2CCc3nnc(CN4CCCC4=O)n3CC2)n1`, with -48.8%; and `CC(C)[C@H](NS(C)(=O)=O)C(=O)NCc1cc(-c2ccco2)nn1C`, with -141%; and `O=C(CCc1ccsc1)NCC1CCN(Cc2cccs2)CC1`, with 59.5%. Regarding `CNc1nc(C2CCN(C(=O)CC3CCCC3)C2)nc2c1CN(C)CC2` (centres undefined), the INHIBITION was -4.57%. Regarding `COc1cc(CNc2cc(-c3nncn3C)ccn2)cc(OC)c1OC`, the INHIBITION is -52.4%.

Turning to `Cc1nn(C)cc1CN1CCN(CC2(c3ccccc3)CC2)CC1`, the INHIBITION amounted to 67.2%.

As for `CC(C)N(CC1CCCN(Cc2ccon2)C1)C(=O)OC(C)(C)C` (centres undefined), the INHIBITION was found to be -5.65%. Then `N[C@@H]1c2ccccc2C2(CCN(c3cc(C(F)(F)F)ccn3)CC2)[C@H]1O`, with -15.6%; and `Cc1cc(C(=O)Nc2ccc3oc(=O)n(CCN(C)C)c3c2)c(C)o1`, with 8.61%; and `CC(C)Oc1cccc(CNC(Cc2ccsc2)c2nccs2)c1` (centres undefined), with -29.2%. Then `CCc1ccc(C2CC(=O)Nc3c2c(=O)[nH]n3C(C)C)cc1` (centres undefined), with -113%. On to `O=C1CC2(CCN(Cc3ncc[nH]3)CC2)CN1Cc1cc(F)cc(F)c1`, for which the INHIBITION is -147%. Then `O=C1CCC2(CCCN(C(=O)c3cnccn3)CC2)N1` (centres undefined), with 51.9%; and `COc1ccccc1N1CCC(NCc2c(C)noc2C)C1` (centres undefined), with 28.4%. Then `Cc1cc(C[C@@H]2COC[C@H]2NCc2ccc(Cl)c(Cl)c2)on1`, with -65.7%; and `COc1cc(Oc2ccc(C(N)=O)cn2)ccc1CN1CCCC1`, with -42.6%. Turning to `O=C(O)c1cc(-c2ccoc2)cc(S(=O)(=O)NC2CC2)c1`, the INHIBITION is recorded as -132%.

Consider `CN(Cc1cccnc1)c1nc(-c2ccccn2)nc2c1CCNCC2`, for which the INHIBITION is 55.3%. With `CC(C)OCCC(=O)NCC(O)c1c(F)cccc1F` (centres undefined), the INHIBITION is recorded as -37.7%. Then `c1cncc(C[C@@H]2CC[C@H](CN3CCCOCC3)O2)c1`, with -54%. In the case of `CCn1ncnc1CN1CCc2[nH]cnc2C1Cc1ccccc1` (centres undefined) it was -61.6%; in that of `CC(NC(=O)NCCCn1cncn1)c1ccc(C(F)(F)F)cc1` (centres undefined), 57.2%; in that of `COc1ccc(CN2C[C@@H]3CN(Cc4ccncc4)C[C@@H]3C2=O)cc1`, -48%. Then `COCCCNC1N=C(n2nc(C)cc2C)Nc2sc3c(c21)CCCC3` (centres undefined), with 46.7%; and `Cc1nc(C2CCCN2C(=O)COc2ccccc2)ncc1C(N)=O` (centres undefined), with -61%; and `CC(C)N(C)C(=O)C1CCN(Cc2cnc3ccccn23)CC1`, with -38.4%. In the case of `COc1ccc(C2CCCN2C(=O)NCCCn2cccn2)cc1` (centres undefined), the INHIBITION is given as -90.4%. Then `CCOc1ccc(N(C)Cc2nc(C)c(C)o2)cc1`, with 43.9%. Then `CCC(NC(=O)NCc1cccc(N(C)C)n1)c1nccs1` (centres undefined), with -84.7%; and `Fc1ccc(CN2CCCC(Cn3cncn3)C2)c2ncccc12` (centres undefined), with -1.08%. Then `CN(CC1CCN(CCO)CC1)CC(O)c1ccc(F)cc1F` (centres undefined), with 56.7%.

For `Cc1ccc2nc(C3CCCN3Cc3cccc(CCN)c3)[nH]c2c1` (centres undefined), the INHIBITION is on record as 41.2%. In the case of `O=C1NC(c2ccccc2)=N[C@@]12CC[C@@H]1CN(Cc3ccoc3)C[C@@H]12` it was 59.6%. `CNS(=O)(=O)c1cccc(C(C)NCc2ccco2)c1` (centres undefined): the INHIBITION is 2.96%. In the case of `CCN(Cc1ccncc1)c1cc(C2CCCNC2)nc(C)n1` (centres undefined) it was -121%; in that of `Cn1nccc1C(=O)Nc1cc(C(F)(F)F)c[nH]c1=O`, 56.5%. Turning to `Cc1ccc(NC(=O)CC2Cn3ncnc3NC2=O)cc1C` (centres undefined), the INHIBITION was -65.7%. With `CSc1ccc(-c2noc(CN(CC(C)C)CC(C)C)n2)cc1`, the INHIBITION is -63.5%. Turning to `CCC1(CO)CCN(C(=O)c2cc(COc3ccccc3F)[nH]n2)CC1`, the INHIBITION is -66.6%. Turning to `Cc1ccc(CN2CC[C@@]3(O)CCN(S(=O)(=O)N(C)C)C[C@H]3C2)cc1C`, the INHIBITION is given as 53.6%.

Consider `Cc1ccc(S(=O)(=O)N2C[C@H]3C[C@H](NC(=O)c4cc[nH]n4)[C@H]3C2)cc1`, for which the INHIBITION stood at -17.3%. As to `CCc1ccc(CN(C/C=C/c2ccccc2)CCOC)nc1`, the INHIBITION came to 54.8%. Then `NC(=O)c1cc(C2CCCN(CCc3ccc4c(c3)CCO4)C2)n[nH]1` (centres undefined), with -88.6%.

In the case of `CN1CCCN(c2ccc(F)cc2CNC(=O)c2cccnc2)CC1`, the INHIBITION is given as -51.5%.

For `Cc1[nH]/c(=N\C(=O)c2csc(NCC(C)C)n2)sc1C`, the INHIBITION is -31.9%. Then `CCc1noc(CN(CC)C(=O)C2CC(=O)N(Cc3ccncc3)C2)n1` (centres undefined), with -125%. Consider `O[C@H]1[C@H](n2cc(CN3CCCC3)nn2)c2ccccc2C12CCNCC2`, for which the INHIBITION worked out at 63.2%.
